Source: PubChem BioAssay AID1159580 (chemical genetic matrix, 2015)
The whole screen tested about 5,500 compounds, of which about 2,000 (36%) were called active. Another 18% or so got no clear call; they are omitted. Rule as the data show it: active = normalized growth mostly below about 0.91 (no sharp cut-off); inconclusive = no clear call, values can overlap the other calls; inactive = mostly above about 0.92. This is one part of the list.

Assay: chemical genetic growth profiling, strain panel (AID 1159580);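 also: tested at 20 µM; growth read once vehicle control cultures reached saturation at 30 °C; 1 = growth at the plate median or of vehicle wells; lower values mean less growth of the strain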
Details: growth OD
[1] = S. cerevisiae deletion strains, locus YHR030C, strain SLT2, stronger effect = lower value

Measured: normalized growth

CCOc1ccc2nc(S(N)(=O)=O)sc2c1
inactive: [1] 0.978 | S. cerevisiae deletion strains, locus YHR079C, strain IRE1, stronger effect = lower value 0.969 | S. cerevisiae deletion strains, locus YJL095W, strain BCK1, stronger effect = lower value 1.02 | S. cerevisiae deletion strains, locus YJR066W, strain TOR1, stronger effect = lower value 0.924 | S. cerevisiae deletion strains, locus YLR113W, strain HOG1, stronger effect = lower value 1.05 | S. cerevisiae deletion strains, locus YNL183C, strain NPR1, stronger effect = lower value 0.927 | S. cerevisiae deletion strains, locus YOR231W, strain MKK1, stronger effect = lower value 0.955 | S. cerevisiae deletion strains, locus YPL256C, strain CLN2, stronger effect = lower value 0.963

COc1ccc(C(=O)CN2CCN(c3cc(C)nc4ccccc34)CC2)cc1
inactive: S. cerevisiae deletion strains, locus YAL013W, strain DEP1, stronger effect = lower value 1.01 | S. cerevisiae deletion strains, locus YBR229C, strain ROT2, stronger effect = lower value 1.01 | S. cerevisiae deletion strains, locus YCL061C, strain MRC1, stronger effect = lower value 1 | S. cerevisiae deletion strains, locus YDL101C, strain DUN1, stronger effect = lower value 0.968 | S. cerevisiae deletion strains, locus YDL134C, strain PPH21, stronger effect = lower value 0.994 | S. cerevisiae deletion strains, locus YDR150W, strain NUM1, stronger effect = lower value 0.982 | S. cerevisiae deletion strains, locus YEL061C, strain CIN8, stronger effect = lower value 0.979 | S. cerevisiae deletion strains, locus YGR078C, strain PAC10, stronger effect = lower value 1 | [1] 0.905 | S. cerevisiae deletion strains, locus YHR087W, strain rtc3, stronger effect = lower value 0.994 | S. cerevisiae deletion strains, locus YJL187C, strain SWE1, stronger effect = lower value 1 | S. cerevisiae deletion strains, locus YJR043C, strain POL32, stronger effect = lower value 1 | S. cerevisiae deletion strains, locus YJR075W, strain HOC1, stronger effect = lower value 1.01 | S. cerevisiae deletion strains, locus YLR039C, strain RIC1, stronger effect = lower value 0.956 | S. cerevisiae deletion strains, locus YLR058C, strain SHM2 (second series), stronger effect = lower value 1.01 | S. cerevisiae deletion strains, locus YLR085C, strain ARP6, stronger effect = lower value 0.987 | S. cerevisiae deletion strains, locus YLR262C, strain YPT6, stronger effect = lower value 0.942 | S. cerevisiae deletion strains, locus YML094W, strain GIM5, stronger effect = lower value 0.957 | S. cerevisiae deletion strains, locus YMR219W, strain ESC1, stronger effect = lower value 0.997 | S. cerevisiae deletion strains, locus YMR263W, strain SAP30, stronger effect = lower value 1.04 | S. cerevisiae deletion strains, locus YMR307W, strain GAS1, stronger effect = lower value 1.09 | S. cerevisiae deletion strains, locus YNL153C, strain GIM3, stronger effect = lower value 1.01 | S. cerevisiae deletion strains, locus YNL298W, strain CLA4 (second series), stronger effect = lower value 0.975 | S. cerevisiae deletion strains, locus YNL322C, strain KRE1, stronger effect = lower value 0.998 | S. cerevisiae deletion strains, locus YNR030W, strain Alg12, stronger effect = lower value 0.994 | S. cerevisiae deletion strains, locus YOL006C, strain TOP1, stronger effect = lower value 0.995 | S. cerevisiae deletion strains, locus YPL055C, strain LGE1, stronger effect = lower value 1.01 | S. cerevisiae deletion strains, locus YPL241C, strain CIN2, stronger effect = lower value 1.05 | S. cerevisiae deletion strains, locus YPR135W, strain CTF4, stronger effect = lower value 0.944 | S. cerevisiae strains, strain wild type, stronger effect = lower value 1
